Source: the supplement of paper PMC8728848
The full list was thinned out, with the strongest signals kept by preference.

Key:
Assay in all cases: glycan array binding signal (z-score within array); higher = stronger binding
Settings in all cases: glycan notation: IUPAC condensed, linker removed
[1] = molecular target: Gal(b1-4)GlcNAc(b1-3)Gal(b1-4)GlcNAc(b1-3)[Gal(b1-4)GlcNAc(b1-3)Gal(b1-4)GlcNAc(b1-6)]GalNAc
How it was run: (§1)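 Glycan array data were curated from 3228 arrays in the Consortium for Functional Glycomics database and kept only where the protein sequence was available. Glycan names were converted to IUPAC-condensed notation, and columns mapping to the same glycan were averaged. The binding signal is a within-array Z-score, averaged across arrays of the same protein sequence at different concentrations or buffers and across linkers. Negative Z-scores can be read as non-binding.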

[2] = molecular target: Gal(b1-4)GlcNAc(b1-3)GalNAc
How it was run: as §1

Gal3S(b1-4)Glc6S = molecular target: Gal3S(b1-4)Glc6S
How it was run: as §1

[3] = molecular target: Gal3S(b1-4)[Fuc(a1-3)]Glc
How it was run: as §1

Gal4S(b1-4)GlcNAc = molecular target: Gal4S(b1-4)GlcNAc
How it was run: as §1

Gal6S(b1-4)GlcNAc = molecular target: Gal6S(b1-4)GlcNAc
How it was run: as §1

[4] = molecular target: GalNAc(b1-3)Gal(a1-6)Gal(b1-4)Glc
How it was run: as §1

GalNAc(b1-4)GlcNAc6S = molecular target: GalNAc(b1-4)GlcNAc6S
How it was run: as §1

GalNAc6S(b1-4)GlcNAc = molecular target: GalNAc6S(b1-4)GlcNAc
How it was run: as §1

Glc(a1-4)Glc = molecular target: Glc(a1-4)Glc
How it was run: as §1

Glc(b1-4)Glc = molecular target: Glc(b1-4)Glc
How it was run: as §1

[5] = molecular target: GlcNAc(b1-3)Gal(b1-4)GlcNAc(b1-3)Gal(b1-4)GlcNAc(b1-3)Gal(b1-4)GlcNAc(b1-2)Man(a1-3)[GlcNAc(b1-3)Gal(b1-4)GlcNAc(b1-3)Gal(b1-4)GlcNAc(b1-3)Gal(b1-4)GlcNAc(b1-2)Man(a1-6)]Man(b1-4)GlcNAc(b1-4)[Fuc(a1-6)]GlcNAc
How it was run: as §1

GlcNAc(b1-4)GlcNAc = molecular target: GlcNAc(b1-4)GlcNAc
How it was run: as §1

Kdn(a2-3)Gal(b1-3)GlcNAc = molecular target: Kdn(a2-3)Gal(b1-3)GlcNAc
How it was run: as §1

[6] = molecular target: Man(a1-2)Man(a1-3)[Man(a1-2)Man(a1-6)]Man(a1-6)[Man(a1-2)Man(a1-2)Man(a1-3)]Man(b1-4)GlcNAc(b1-4)GlcNAc
How it was run: as §1

[7] = molecular target: Man(a1-3)[Man(a1-6)]Man(b1-4)GlcNAc(b1-4)[Fuc(a1-6)]GlcNAc
How it was run: as §1

[8] = molecular target: Neu5Ac(a2-3)Gal(b1-3)]Neu5Ac(a2-3)Gal(b1-4)]GlcNAc
How it was run: as §1

[9] = molecular target: Neu5Ac(a2-3)Gal(b1-4)GlcNAc(b1-3)Gal(b1-4)GlcNAc(b1-3)Gal(b1-4)GlcNAc(b1-2)Man(a1-3)[Neu5Ac(a2-3)Gal(b1-4)GlcNAc(b1-3)Gal(b1-4)GlcNAc(b1-3)Gal(b1-4)GlcNAc(b1-2)Man(a1-6)]GalNAc
How it was run: as §1

[10] = molecular target: Neu5Ac(a2-3)Gal(b1-4)GlcNAc(b1-3)GalNAc
How it was run: as §1

[11] = molecular target: Neu5Ac(a2-3)Gal(b1-4)[Fuc(a1-3)]GlcNAc(b1-3)GalNAc
How it was run: as §1

[12] = molecular target: Neu5Ac(a2-6)Gal(b1-3)GlcNAc(b1-3)[Gal(b1-4)GlcNAc(b1-6)]Gal(b1-4)Glc
How it was run: as §1

[13] = molecular target: Neu5Ac(a2-6)Gal(b1-4)GlcNAc(b1-2)Man(a1-3)[GlcNAc(b1-2)Man(b1-4)GlcNAc(b1-2)Man(a1-6)]Man(b1-4)GlcNAc(b1-4)GlcNAc
How it was run: as §1

[14] = molecular target: Neu5Ac(a2-6)Gal(b1-4)GlcNAc(b1-2)Man(a1-3)[GlcNAc(b1-4)][Neu5Ac(a2-6)Gal(b1-4)GlcNAc(b1-2)Man(a1-6)]Man(b1-4)GlcNAc(b1-4)GlcNAc
How it was run: as §1

[15] = molecular target: Neu5Ac(a2-6)Gal(b1-4)GlcNAc(b1-6)[Gal(b1-3)]GalNAc
How it was run: as §1

[16] = molecular target: Neu5Ac(a2-6)GalNAc(b1-4)GlcNAc6S
How it was run: as §1

[17] = molecular target: Neu5Ac(a2-8)Neu5Ac(a2-3)Gal(b1-4)GlcNAc
How it was run: as §1

[18] = molecular target: Neu5Ac(a2-8)Neu5Gc(a2-3)Gal(b1-4)GlcNAc
How it was run: as §1

B1: LlpA1 (Pseudomonas fluorescens), Q4KHC3 (protein)
chain: MGSSHHHHHHSSGLVPRGSHMAWIRYDFTDNGSSVLPARYYMAPNQYLQSPNKRFKLLFQADGNLALYDGAQLAWVADQNTPFTNVSKGNKKDPMMVFMNYGFVLDDPLRGRIWSTTPSDPTMGSREDASLRAFTQVQDDGNIVTVDTIPHWYAPNGRVFTPAVGAAMIIGGTTELVPGQFYSAGEHSLVFQGDGNLVVYGPNSSVIWATYTQNKGGVRCVMQEDGNLVIYAANNGVVWQSGTGGHPGATIRLQANGSFTIVTERPVWARFGYTPTIKPPRVFYPDHKWKTGSYTWNNVF
glycan array binding signal (z-score) [1]: 2.36 | glycan array binding signal (z-score) [2]: -0.927 | glycan array binding signal (z-score) (Gal3S(b1-4)Glc6S): -0.494 | glycan array binding signal (z-score) [3]: -0.518 | glycan array binding signal (z-score) (Gal4S(b1-4)GlcNAc): 0.315 | glycan array binding signal (z-score) (Gal6S(b1-4)GlcNAc): 0.079 | glycan array binding signal (z-score) [4]: 0.158 | glycan array binding signal (z-score) (GalNAc(b1-4)GlcNAc6S): 1.64 | glycan array binding signal (z-score) (GalNAc6S(b1-4)GlcNAc): 1.35 | glycan array binding signal (z-score) (Glc(a1-4)Glc): 0.211 | glycan array binding signal (z-score) (Glc(b1-4)Glc): -1.02 | glycan array binding signal (z-score) [5]: 1.27 | glycan array binding signal (z-score) (GlcNAc(b1-4)GlcNAc): 0.141 | glycan array binding signal (z-score) (Kdn(a2-3)Gal(b1-3)GlcNAc): -0.948 | glycan array binding signal (z-score) [6]: 0.448 | glycan array binding signal (z-score) [7]: -0.367 | glycan array binding signal (z-score) [8]: 0.082 | glycan array binding signal (z-score) [9]: 2.75 | glycan array binding signal (z-score) [10]: -0.31 | glycan array binding signal (z-score) [11]: 0.206 | glycan array binding signal (z-score) [12]: -0.201 | glycan array binding signal (z-score) [13]: 2.45 | glycan array binding signal (z-score) [14]: -0.209 | glycan array binding signal (z-score) [15]: 0.228 | glycan array binding signal (z-score) [16]: -0.028 | glycan array binding signal (z-score) [17]: -0.552 | glycan array binding signal (z-score) [18]: 8.89
